# From PubChem BioAssay AID1259240 (Keith Lab, Institute of Cancer Science, University of …, 2017)
# Unmarked numbers belong to inactive results. Active and inactive are the calls of the source. No stated cut-off is given here; in the data, active means fold change mostly below about -2 (no sharp cut-off); inactive means mostly above about -1.8.
# Test: TERT promoter activity modulators, primary screen, cell-based, luciferase reporter, human (AID 1259240)
# Settings: A2780 TERT promoter luciferase reporter, 16 h; at 20 µM, fold versus average of vehicle-only wells
row,Compound,fold change
1,O=C(CSc1nc2sc3c(c2c(=O)[nH]1)CCCC3)N1CCOCC1,-4.39 (active)
2,CCOc1ccc(S(=O)(=O)n2c(C)nc3ccccc32)cc1,-1.6
3,CCOC(=O)N1CCC(Nc2c(NC3CCCCC3C)c(=O)c2=O)CC1 (stereo unspecified),-1.05
4,O=c1c2ccccc2[nH]c(=S)n1CCCN1CCc2ccccc2C1,-2.32 (active)
5,CC(CC(=O)N1CCN(c2ccc([N+](=O)[O-])cc2)CC1)CC1=NS(=O)(=O)c2ccccc2N1 (stereo unspecified),-1.48
6,CCOC(=O)c1ccc(-c2c(C(F)(F)F)oc3cc(O)c(CC)cc3c2=O)o1,-2.58 (active)
7,Cc1ccc(SCc2nc3sccn3c2Br)cc1,-1.17
8,CCS(=O)(=O)N1CCN(Cc2c[nH]c3ccccc23)CC1,-1.08
9,COc1ccc(-c2csc3nc(-c4ccccc4F)oc(=O)c23)cc1OC,-1.03
10,NC(=O)C1CCN(C(=O)N2c3ccccc3Sc3ccccc32)CC1,-2.9 (active)
11,CCCCN(C)C(=O)Cn1c(=O)oc2cc(S(=O)(=O)N3CC(C)CC(C)C3)ccc21 (stereo unspecified),1.08
12,O=C(Nc1ccc(F)c(F)c1)C1CCCN1S(=O)(=O)c1cccc2nsnc12 (stereo unspecified),-1.3
13,COc1ccccc1Nc1nc(N)nc(CSc2ncccn2)n1,-1.15
14,CCCCNS(=O)(=O)c1ccc(C)c(-c2nnc3c4ccccc4c(C)nn23)c1,-1.28
15,Cc1nnc(NC(=O)Cn2c(=O)sc3ccccc32)s1,-1.03
16,O=C(O)C1CCN(c2nc3ccccc3n2Cc2ccccc2F)CC1,1.02
17,CCCNc1c(NC2CCN(C(=O)OCC)CC2)c(=O)c1=O,-1.23
18,CCN(CC)CCNc1nc2c(c(=O)[nH]c(=O)n2C)n1Cc1cccc(C)c1,-1.42
19,O=C(Cn1c(=O)oc2cc(S(=O)(=O)NC3CCCC3)ccc21)NC1CCCCCCC1,1.01
20,Brc1cccc(-c2nc3cnccn3c2NC2CCCCC2)c1,-1.11
21,Cc1ccccc1Cn1nc(C)c(NC(=O)c2cc(C3CC3)on2)c1C,-1.04
